# Source: PubChem (NMMLSC)
# The list is not random: actives were taken first. Their share in the collection is about 1.8%.
# LAP4 TOR yeast: alters LAP4-GFP fluorescence in TOR pathway yeast screen | 320,000 compounds, 0.34% hits | AID 2023 | S. cerevisiae LAP4-GFP multiplex, flow cytometry GFP, 3 h; median GFP as percent of DMSO wells | GFP response vs DMSO, % at 10 µM;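 active means GFP response vs DMSO above a set limit, about the screen mean plus 3 SD, cut at about 150% in these data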
# MEP2 TOR yeast: yeast TOR pathway MEP2-GFP modulation; S. cerevisiae MEP2-GFP strain, flow cytometry GFP, 3 h; 100% = DMSO control level; GFP response vs DMSO, % at 10 µM; 330,000 compounds, 0.51% hits; AID 2016;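 active means GFP response versus DMSO above a set limit, roughly screen mean plus 3 SD, cut at about 180% in these data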;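 further: median GFP fluorescence of the barcode-gated MEP2-GFP cells per well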
# Myeloid diff 2: myeloid differentiation induction. AID 624256. 360,000 compounds, 1% hits. calls only at 10 µM. ER-HoxA9 myeloid progenitors, lysozyme-GFP differentiation, flow cytometry;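 active means normalized GFP-positive differentiation at or above the plate's own cutoff, the solvent-only control mean plus 3 SD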;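 further: cells exposed to compound for four days before flow analysis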
# AGP1 TOR yeast: alters AGP1-GFP fluorescence in TOR pathway yeast screen; S. cerevisiae AGP1-GFP multiplex flow cytometry, 3 h; GFP as percent of DMSO wells; GFP response vs DMSO, % at 10 µM; 320,000 compounds, 0.02% hits; AID 2066;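 active means GFP response relative to DMSO above a set limit, near screen average plus 3 SD, cut at about 150% in these data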;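 further: median GFP channel fluorescence of the gated AGP1 strain per well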
# CIT2 TOR yeast: modulators of TOR pathway CIT2-GFP in S. cerevisiae. AID 2029. GFP response vs DMSO, % at 10 µM. S. cerevisiae CIT2-GFP strain, flow cytometry, 3 h; 100 means same as DMSO wells. 320,000 compounds, 0.065% hits;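 active means GFP response relative to DMSO above a set limit, near the screen mean plus 3 SD, cut at about 150% in these data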;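 further: ratio of well median GFP fluorescence to mean of DMSO wells on the plate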
# RPL19A TOR yeast: alters RPL19A-GFP fluorescence in TOR pathway yeast screen. S. cerevisiae RPL19A-GFP strain, flow cytometry, 3 h; stronger effect = lower value. 330,000 compounds, 0.3% hits. percent response vs DMSO, % at 10 µM;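 active means percent response vs DMSO below 50%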;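 further: median channel GFP fluorescence of the barcoded RPL19A-GFP strain; ratio of sample median GFP to plate DMSO average so 100% = DMSO; lower means less RPL19A-GFP as with rapamycin TOR inhibition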
# Myeloid diff CP1: compounds promoting myeloid differentiation; shares compounds with Myeloid diff 2; ER-HoxA9 myeloid progenitors, GFP/Mac1 double-positive flow; calls only; 2,300 compounds, 2% hits; AID 651706;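 active means share of green or green-and-red cells above 9 and 9% in run 1 or 4 and 3% in run 2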
# GFP autofluor: flagged as fluorescent in myeloid differentiation counter-screen. shares compounds with Myeloid diff 2. ER-HoxA9 myeloid progenitors, no estrogen, GFP autofluorescence flow cytometry; vehicle wells 0%, positive control 100%. fluorescence response, % (no concentration beside the values). 2,300 compounds, 7.4% hits;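 active means over 5% cells positive for green fluorescent reporter, or over 2% positive for both it and APC stain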;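 further: range taken on the double positive population between DMSO and positive control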
# Active calls of the source: *; i = inactive; u = inconclusive; x = no result given; + = active, no number; ! = not active in a repeat.
SMILES,LAP4 TOR yeast,MEP2 TOR yeast,Myeloid diff 2,AGP1 TOR yeast,CIT2 TOR yeast,RPL19A TOR yeast,Myeloid diff CP1,GFP autofluor
CCNC(=O)c1cccc(NC(=O)CC2SC(N3CCCCC3)=NC2=O)c1 (stereo unspecified),88,93,i,94,88,89,x,x
O=C(NCc1ccccc1)C12CN(Cc3ccccc3)CC1C(c1cccc([N+](=O)[O-])c1)=NO2 (stereo unspecified),x,x,i,x,x,x,i,0
COc1ccc(OC)c2[nH]c(=O)c(CCNC(=O)C(=O)c3c(C)[nH]c4ccccc34)cc12,93,109,i,98,102,109,x,x
CCOc1ccc(CCNS(=O)(=O)c2ccc3c(c2)NC(=O)CO3)cc1OCC,101,100,i,99,102,99,x,x
O=[N+]([O-])c1cc([N+](=O)[O-])c2nonc2c1Nc1ccccc1O,91,114,+,99,119,115,i,4
O=[N+]([O-])c1ccc(C23CC4CC(CC(O)(C4)C2)C3)cc1,112,136,x,105,110,91,x,x
CCOc1ccc(N(CC(=O)Nc2cc(Cl)ccc2C)S(C)(=O)=O)cc1,86,103,+,99,103,100,i,0
COc1ccc(Cn2nnnc2CN2CCc3ccccc32)cc1,96,95,+,92,98,96,i,3
Cc1ccc(C(=O)OCCc2c(C)[nH]n(-c3ccccc3)c2=O)cc1,99,103,i,107,109,105,i,0
COc1ccc(CC2(CO)CCN(Cc3ccncc3)CC2)cc1,91,99,i,100,96,96,x,x
Clc1ccc2nc(-c3ccc4c(c3)OCO4)cn2c1,101,101,i,94,97,91,i,0
COc1ccc(NC(=O)c2cccnc2)c(OC)c1,98,102,+,97,102,x,i,0
CCOC(=O)COc1ccc(/C=C/[N+](=O)[O-])c(OCC(=O)OCC)c1,138,98,u,101,91,101,x,x
COc1ccc(-c2nc3ccccc3c(=O)n2CCCN2CCOCC2)cc1,113,109,i,105,108,104,x,x
CC1(c2ccccc2)NC(=O)N(CC(=O)Nc2ccc(S(N)(=O)=O)cc2)C1=O (stereo unspecified),94,102,i,104,100,99,x,x
COc1cccc2sc(=NC(=O)CS(=O)(=O)c3ccc(Cl)cc3)n(C)c12,103,95,+,97,93,97,i,0
CCOC(=O)C1=C(c2ccc(OC)cc2)OC(N)=C(C#N)C1c1cccnc1 (stereo unspecified),123,89,i,94,75,93,x,x
O=[N+]([O-])c1ccc2[nH]c(O)c(N=Nc3ccc(F)cc3)c2c1,x,102,+,98,93,94,i,9.8*
COc1ccccc1NC(=S)N1CCNC(=O)C1CC(=O)Nc1cccc(C)c1 (stereo unspecified),109,102,i,113,101,102,x,x
CCOC(=O)[C@@H]1[C@H]2COc3ccccc3[C@@H]2N2C(=O)N(c3ccc(Br)cc3)C(=O)[C@]12C,112,110,i,101,96,96,x,x
CC(C)c1cc(-c2cc(-c3ccccc3)on2)nc(NC2CCCC2)n1,126,89,i,83,99,98,x,x
C[C@H](CO)N1C[C@H](C)[C@@H](CN(C)C(=O)NC2CCCCC2)Oc2ccc(NS(=O)(=O)c3cccs3)cc2C1=O,97,95,i,96,100,95,x,x
COc1ccc(C(=O)NNC(=O)CSc2nnc(COc3ccccc3OC)n2C)cc1,109,102,i,101,96,104,x,x
Cn1c(=N)n(CC(=O)C(C)(C)C)c2ccccc21,103,98,i,96,94,98,i,1
COc1ccc(CCNC(=O)COC(=O)c2cc3ccccc3oc2=O)cc1OC,102,99,i,101,105,101,x,x
SMILES,LAP4 TOR yeast,MEP2 TOR yeast,Myeloid diff 2,AGP1 TOR yeast,CIT2 TOR yeast,RPL19A TOR yeast,Myeloid diff CP1,GFP autofluor
O=[N+]([O-])c1cc([N+](=O)[O-])c(Oc2cccc(Cl)c2Cl)cc1NN1CCCCC1,97,90,i,83,77,103,x,x
C#CCn1c(=NC(=O)c2cc(-c3cccs3)nc3ccccc23)sc2cc(S(N)(=O)=O)ccc21,110,130,i,106,102,84,x,x
COc1ccc(NC(=O)c2ccco2)cc1NC(=O)c1c(OC)cccc1OC,95,97,i,95,97,99,x,x
Cc1cccn2c(=O)c3cc(C(=O)NCc4ccco4)c(=N)n(C4CCCCC4)c3nc12,93,142,i,20,u,78,x,x
CCn1c(=O)c(=O)n(CC)c2cc(S(=O)(=O)Nc3cccc(OC)c3)ccc21,106,107,+,104,114,101,i,0
CC[C@H](C)[C@H](NC(=O)c1ccc(Cl)cc1)C(=O)OCC(=O)c1c(N)n(C)c(=O)n(C)c1=O,92,98,i,97,104,97,x,x
CCCCCCN1CCN(C2CN(Cc3cn(Cc4cccc(Cl)c4)nn3)S(=O)(=O)C2)CC1 (stereo unspecified),x,x,i,x,x,x,x,x
CC(C)CN(C(=O)COC(=O)CCC(=O)c1ccc(F)cc1)c1c(N)n(Cc2ccccc2)c(=O)[nH]c1=O,112,99,i,115,96,103,x,x
COc1ccc(-c2cc3c(=O)n(CC(=O)NCCCc4ccccc4)ncn3n2)cc1,78,72,i,77,75,86,x,x
COc1ccc(Cl)cc1CC1(C)C(=O)Nc2ccc(-c3ccccc3OC)cc21 (stereo unspecified),x,x,+,x,x,x,i,0
Cc1cc(C)c(S(=O)(=O)NC2CC(C)(C)NC(C)(C)C2)cc1C,98,102,+,98,96,100,i,0
Cn1c(C(=O)NCCN2CCOCC2)cc2c(=O)n(C)c3ccccc3c21,105,106,i,113,104,105,i,4
C[C@H](CO)N1C[C@H](C)[C@@H](CN(C)S(C)(=O)=O)Oc2c(NC(=O)C3CC3)cccc2C1=O,99,93,i,98,102,95,x,x
COc1cc(/C=C2/SC(=S)N(CCC(=O)N3CCN(C)CC3)C2=O)cc(OC)c1OC,x,x,i,x,x,x,x,x
